From PubChem BioAssay (NCATS)
“And” between values parts separate entries of the source, which are not always exact repeats. Identical values can stand only once. Results filed as inconclusive are left out. The source made the active and inactive calls. Unless noted, calls follow the shape of the dose curve; as a rule, active = well fitted curve in the direction sought with a large enough effect; inconclusive = small, poorly fitted or top-dose-only effect, or another doubt; inactive = no such curve, though single readings can be large; an effect the other way counts as inactive or inconclusive.

How the values were obtained:
[1] = Primary qHTS for inhibitors of nuclear receptor binding SET domain protein 2 (NSD2) in an isogenic RCH-ACV NSD2 p.E1099K mutant (9B) (AID 1645876); also: nearly all actives have a fitted effect of over 70% in size; also: potency is read from the fitted curve at half-maximal effect
[2] = Primary qHTS for inhibitors of nuclear receptor binding SET domain protein 2 (NSD2) in an RCH-ACV wild type WT cells (2C) (AID 1645877); also: nearly all actives have a fitted effect of over 70% in size; also: potency is read from the fitted curve at half-maximal effect
[3] = biological target: Catechol O-methyltransferase (Homo sapiens) (UniProt P21964); assay: Confirmatory Screen for Target Class Profiling of Small Molecule Inhibitors of Methyltransferases (AID 1745852; calls by dose curve; also: potency is read from the fitted curve at half-maximal effect; as to activity change, negative = inhibition: % is scaled to controls: 0 for no effect and ±100 for the full control effect); details: MTase-Glo luminescence, SAH detection, recombinant enzyme; measured here: COMT max response; stronger effect = lower value
[4] = biological target: Guanidinoacetate N-methyltransferase (Homo sapiens) (UniProt Q14353); assay: as above; details: activity change, negative = inhibition: at 57.3 µM (top of the series) unless noted
[5] = biological target: Nicotinamide N-methyltransferase (Homo sapiens) (UniProt P40261); assay: as above; details: MTase-Glo luminescence, SAH detection, recombinant enzyme; measured here: NNMT max response; stronger effect = lower value
[6] = biological target: Phenylethanolamine N-methyltransferase (Homo sapiens) (UniProt P11086); assay: as above; details: MTase-Glo luminescence, SAH detection, recombinant enzyme; measured here: PNMT max response; stronger effect = lower value
[7] = NCATS anti-infectives library activity on HEK293 viability as a counter-qHTS vs the C. elegans viability qHTS (AID 1745854);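 also: HEK293 cells exposed to compounds for 24 hr before the viability read; % is scaled to controls: 0 for no effect and ±100 for the full control effect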
Procedure, shortened: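 Cytotoxicity in human HEK293 cells is measured by ATP-dependent CellTiter-Glo luminescence following a 24 hr incubation with titrated library compounds at 37C. Top final concentration is 41.7 uM.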

[8] = NCATS anti-infectives library activity on the primary C. elegans qHTS viability assay (AID 1745855; calls by dose curve; also: potency is read from the fitted curve at half-maximal effect)
Procedure, shortened: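 Viability is taken from GFP fluorescence of PE254-GFP-FLuc C. elegans imaged by laser cytometry over 7 days. Ten L1 worms per well grow at 21 °C on TOP10 E. coli capsules with titrated compound; levamisole marks toxicity.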

[9] = Viability counterscreen for antagonist of constitutive androstane receptor (CAR) against the NCATS DSHEA and TCM libraries (AID 1794837);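 also: compound exposure lasted 24 h before viability reading; 0% is about no effect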
Procedure, shortened: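 Cells: HepG2 line carrying CYP2B6 reporter and hCAR, seeded and attached 5 h. Then pin-transferred test substances plus agonist CITCO at 48 uM final; 24 h incubation; fluorogenic viability reagent, 1 h.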

[10] = Viability counterscreen for agonist of constitutive androstane receptor (CAR) against the NCATS DSHEA and TCM libraries (AID 1794838);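 also: HepG2 cells with CYP2B6 reporter and hCAR plus 0.75 µM PK11195 antagonist; cells exposed to compound for 24 h; 0% is about no effect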
Procedure, shortened: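 Cell health was measured as CellTiter-Fluor signal in HepG2-CYP2B6-hCAR cells treated for 24 h with substances alongside the hCAR antagonist PK11195 (0.75 uM final).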

[11] = biological target: Rap guanine nucleotide exchange factor 3 (Homo sapiens) (UniProt O95398); assay: Counterscreen qHTS for agonist of cAMP-regulated guanine nucleotide exchange factor 3 (EPAC1) (AID 1645889); also: % of control where 0% means no effect; nearly all actives have a fitted effect of over 40% in size
Procedure, shortened: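 Measured: fluorescence of BODIPY-GDP bound to Rap1B, which falls as exchange proceeds. Conditions include 50 uM competing GDP, 5 and 30 min reads, and a later cAMP challenge for antagonist detection.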

Chain of Catechol O-methyltransferase (Homo sapiens) (P21964 whole entry, looked up): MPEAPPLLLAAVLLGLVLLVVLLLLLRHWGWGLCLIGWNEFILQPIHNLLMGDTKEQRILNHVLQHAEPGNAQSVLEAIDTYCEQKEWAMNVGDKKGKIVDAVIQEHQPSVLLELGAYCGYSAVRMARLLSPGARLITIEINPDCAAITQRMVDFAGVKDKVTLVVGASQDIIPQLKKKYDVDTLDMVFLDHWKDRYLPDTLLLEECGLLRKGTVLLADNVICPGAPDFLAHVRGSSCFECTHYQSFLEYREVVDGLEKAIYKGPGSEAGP
Chain of Phenylethanolamine N-methyltransferase (Homo sapiens) (P11086 whole entry, looked up): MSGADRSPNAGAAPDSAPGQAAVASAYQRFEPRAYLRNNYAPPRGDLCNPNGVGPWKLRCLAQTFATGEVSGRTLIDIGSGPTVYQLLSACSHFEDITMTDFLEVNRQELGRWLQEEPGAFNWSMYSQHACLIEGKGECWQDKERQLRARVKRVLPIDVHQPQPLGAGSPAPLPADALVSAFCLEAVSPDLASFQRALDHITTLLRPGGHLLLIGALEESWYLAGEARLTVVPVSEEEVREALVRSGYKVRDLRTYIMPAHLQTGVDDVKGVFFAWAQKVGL
Chain of Nicotinamide N-methyltransferase (Homo sapiens) (P40261 whole entry, looked up): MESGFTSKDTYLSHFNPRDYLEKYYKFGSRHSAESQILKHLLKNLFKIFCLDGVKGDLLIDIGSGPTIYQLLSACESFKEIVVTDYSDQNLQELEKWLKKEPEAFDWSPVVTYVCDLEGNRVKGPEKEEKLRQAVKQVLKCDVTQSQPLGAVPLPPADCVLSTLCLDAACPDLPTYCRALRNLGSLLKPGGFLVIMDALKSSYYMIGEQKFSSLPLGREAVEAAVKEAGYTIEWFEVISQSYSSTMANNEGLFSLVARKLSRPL

CN(C)CC1CCn2c(c(C3=C(c4cn(C)c5ccccc45)C(=O)NC3=O)c3ccccc32)C1 (stereo unspecified)
Potency [1]: 7.28 µM (active) | Potency [2]: 5.15 µM (active) | activity [3]: -13.6% | activity change, negative = inhibition [4]: -2.82% | activity [5]: -44.5% | activity [6]: -10.7%

Cc1cn(CCN2CCN(c3ccccc3-c3cc(C#N)cc(C(=O)NCCCN4CCCC4)c3)CC2)c2ccccc12
Potency [1]: 6.49 µM (active) and 6.61 µM (active) | Potency [2]: 5.78 µM (active) and 6.61 µM (active) | activity [3]: 3.99% | activity change, negative = inhibition [4]: 10.2% | activity [5]: -4.29% | activity [6]: 2.94%

CCn1c2ccccc2c2cc(Nc3ccnc(NCCCN4CCOCC4)n3)ccc21
Potency [1]: 2.9 µM (active) | Potency [2]: 8.17 µM (active) | activity [3]: -20% | activity change, negative = inhibition [4]: -7.76% | activity [5]: -66.6% | activity [6]: -29.8%

COc1cc2c(cc1-c1c(C)noc1C)ncc1[nH]c(=O)n(C(C)c3ccccn3)c12 (stereo unspecified)
Potency [1]: 0.325 µM (active) | Potency [2]: 0.325 µM (active) | activity [3]: -17.8% | activity change, negative = inhibition [4]: 3.12% | activity [5]: -29.4% | activity [6]: 0.401%

NS(=O)(=O)c1ccc(NC(=O)Nc2ccc(F)cc2)cc1
Potency [1]: inactive | Potency [2]: inactive | outcome [7]: inactive | Potency [8]: 12.9 µM (active)

CCOC(=O)c1cnc2ccc(-c3cncc(NS(=O)(=O)c4ccccc4)c3)cn12
Potency [1]: 0.29 µM (active) | Potency [2]: 0.258 µM (active) | activity [3]: -38.9% | Potency [4]: 42.9 µM (active) | activity [5]: -25.7% | activity [6]: -35.9%

Cc1[nH]c(/C=C2\C(=O)Nc3ccc(S(=O)(=O)N(C)c4cccc(Cl)c4)cc32)c(C)c1C(=O)N1CCN(C)CC1
Potency [1]: 9.16 µM (active) and 5.25 µM (active) | Potency [2]: 7.28 µM (active) and 5.25 µM (active) | activity [3]: -10.8% | activity change, negative = inhibition [4]: -2.8% | activity [5]: -49.1% | activity [6]: -9.35%

COC1C=C(C)C(O)(CO)C2(C)CCCC(C)(C)C12 (stereo unspecified)
Potency [1]: inactive | Potency [2]: inactive | activity [3]: -68.4% | activity change, negative = inhibition [4]: -5.83% | activity [5]: -3.75% | activity [6]: -2.37%

COc1cc2nc(N3CCN(C(=O)c4ccco4)C4CCCCC43)nc(N)c2cc1OC (stereo unspecified)
Potency [1]: 2.3 µM (active) | Potency [2]: 3.65 µM (active) | activity [3]: -2.31% | activity change, negative = inhibition [4]: 0% | activity [5]: -31.3% | activity [6]: 0.0711%

C=C1C(=O)OC2/C=C(\CO)CC/C=C(\C=O)C(OC)C(OC(=O)C(C)CC)C12 (stereo unspecified)
Potency [1]: 7.96 µM (active) | Potency [2]: 5.02 µM (active) | activity [3]: -88.5% | activity change, negative = inhibition [4]: 0% [at 29.8 µM] | activity [5]: 4.11% | activity [6]: 1.39%

O=C(NO)c1ccc(CC(=O)N(CCO)c2ccccc2)cc1
Potency [1]: 16.3 µM (active) | Potency [2]: 14.5 µM (active) | outcome [7]: inactive

c1cc(NC2CCNCC2)nc(-c2cnc3ccccn23)c1
Potency [1]: 1.15 µM (active) | Potency [2]: 1.45 µM (active) | activity [3]: -7.29% | activity change, negative = inhibition [4]: -7.64% | activity [5]: -8.81% | activity [6]: -8.43%

CCn1c(-c2nonc2N)nc2c(C#CC(C)(C)O)ncc(OCC3CCCNC3)c21 (stereo unspecified)
Potency [1]: 1.03 µM (active) | Potency [2]: 1.45 µM (active) | activity [3]: -1.89% | activity change, negative = inhibition [4]: 0.279% | activity [5]: -28% | activity [6]: -3.65%

CC(=O)C1=C(O)C=C2Oc3c(C(C)=O)c(O)c(C)c(O)c3[C@]2(C)C1=O
Potency [1]: inactive | Potency [2]: inactive | outcome [7]: inactive | outcome [9]: inactive | outcome [10]: inactive

Cc1ccc(CNc2ncnc3ccc(-c4ccc(CO)o4)cc23)o1
Potency [1]: 2.58 µM (active) | Potency [2]: 2.3 µM (active) | activity [3]: -5.85% | activity change, negative = inhibition [4]: -1.25% | activity [5]: -7.73% | activity [6]: -9.87%

Fc1ccc2[nH]ccc2c1-c1nc(N2CCOCC2)c2sc(CN3CCN(CC4CC4)CC3)cc2n1
Potency [1]: 205 nM (active) and 3.72 µM (active) | Potency [2]: 365 nM (active) and 833 nM (active) | activity [3]: -1.17% | activity change, negative = inhibition [4]: 0% | activity [5]: -62.5% | activity [6]: -22.1%

O=C(NCCCc1ccccc1)c1cccc(-c2cc(O)c3ncccc3c2)c1
Potency [1]: 12.9 µM (active) | Potency [2]: 3.65 µM (active) | activity [3]: -82.7% | activity change, negative = inhibition [4]: -1.73% | activity [5]: -28.1% | activity [6]: 4.23%

C=C1C(=O)O[C@@H]2/C=C(\CO)CC/C=C(/C=O)C[C@@H](O)[C@@H]12
Potency [1]: 6.49 µM (active) | Potency [2]: 4.09 µM (active) | activity [3]: -63.7% | activity change, negative = inhibition [4]: -8.49% | activity [5]: -2.02% | activity [6]: -2.71%

CC(C)(CNC(=O)c1cccc(-c2noc(C(F)(F)F)n2)c1)c1coc(-c2ccccc2)n1
Potency [1]: 20.9 µM (active) | Potency [2]: 23.5 µM (active) | outcome [7]: inactive

C=C1C(=O)O[C@@H]2C3=C(C)CCC[C@]3(C)CC[C@@]12O
Potency [1]: 2.3 µM (active) | Potency [2]: 1.29 µM (active) | activity [3]: -87.7% | activity change, negative = inhibition [4]: -4.1% | activity [5]: -7.46% | activity [6]: -3.37%

Cc1ccc(C)c(-c2cc(C(F)(F)F)nn2-c2ccc(S(N)(=O)=O)cc2)c1
Potency [1]: 20.5 µM (active) | Potency [2]: 25.8 µM (active) | activity [3]: -7.64% | activity change, negative = inhibition [4]: -5.49% | activity [5]: -48.6% | activity [6]: -4.27%

CCCCCc1ccc(/C=C/C(=O)Nc2cc(Cl)ccc2C(=O)O)cc1
Potency [1]: inactive | Potency [2]: inactive | activity [3]: -6.7% | Potency [4]: 42.9 µM (active) | activity [5]: -47.8% | activity [6]: -21.5%

Cc1cc(N2CCOCC2)ccc1Nc1nc(NC2CCCCC2)c2[nH]cnc2n1
Potency [1]: 1.29 µM (active) | Potency [2]: 8.33 µM (active) | activity [3]: -13.2% | activity change, negative = inhibition [4]: -8.72% | activity [5]: -20.9% | activity [6]: -9.51%

C/C=C(/C)C(=O)O[C@H]1C=C(CO)C(=O)[C@H](OC(=O)/C(C)=C/CO)[C@H]1C(C)C
Potency [1]: 1.79 µM (active) | Potency [2]: 1.79 µM (active) | activity [3]: -55.6% | activity change, negative = inhibition [4]: -5.13% | activity [5]: -3.04% | activity [6]: -1.6%

CCCSc1nc(N[C@@H]2C[C@H]2c2ccc(F)c(F)c2)c2nnn([C@@H]3C[C@H](OCCO)[C@@H](O)[C@H]3O)c2n1
Potency [1]: 25.8 µM (active) | Potency [2]: 18.3 µM (active) | activity [3]: -40.7% | Potency [4]: 48.2 µM (active) | activity [5]: -50.5% | activity [6]: -36.5%

Nc1nc(NC2CC2)cc(-c2cccc(Cl)c2Cl)n1
Potency [1]: 4.59 µM (active) | Potency [2]: 2.58 µM (active) | activity [3]: -8.02% | activity change, negative = inhibition [4]: -4.54% | activity [5]: -52.3% | activity [6]: -7.75%

CC(C)C[C@H](CO)Nc1nc(S[C@@H](C)c2ccccc2)nc2nc(N)sc12
activity [3]: -3.51% | activity change, negative = inhibition [4]: 1.87% | activity [5]: -40.8% | activity [6]: -2.5%

C=C1C(=O)O[C@H]2CC(=C)[C@H]3CC[C@@](C)(O)[C@@H]3CC12 (stereo partly specified)
activity [3]: -86% | activity change, negative = inhibition [4]: 1.75% | activity [5]: 0% | activity [6]: 3.31%

O=C(Nc1ncc([N+](=O)[O-])s1)c1ccccc1O
outcome [7]: inactive

O=C(Cc1cccc(OC(F)(F)F)c1)Nc1ccc(CCCCc2nnc(NC(=O)Cc3ccccn3)s2)nn1
outcome [7]: inactive

C[C@]12CC[C@@H]3c4ccc(OS(=O)(=O)O)cc4CC[C@H]3[C@@H]1CCC2=O
outcome [11]: inactive

Cn1nc(C(C)(C)C)cc1C(=O)N[C@@H](Cc1cccc(Cl)c1)C(=O)NCC#N
Potency [8]: inactive

O=C(O)CC(O)(CC(=O)O)C(=O)O
outcome [9]: inactive | outcome [10]: inactive
